Data on 17 molecules can be found in ChEMBL document CHEMBL1961873, “Compounds: GSK PKIS; Assays: Nanosyn kinase panel” (2012).

The target of test [1] is T1, Muscle, skeletal receptor tyrosine-protein kinase (Homo sapiens) (UniProt O15146).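 Note: reported value is the mean percent inhibition of MuSK kinase.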
T1 sequence (whole entry): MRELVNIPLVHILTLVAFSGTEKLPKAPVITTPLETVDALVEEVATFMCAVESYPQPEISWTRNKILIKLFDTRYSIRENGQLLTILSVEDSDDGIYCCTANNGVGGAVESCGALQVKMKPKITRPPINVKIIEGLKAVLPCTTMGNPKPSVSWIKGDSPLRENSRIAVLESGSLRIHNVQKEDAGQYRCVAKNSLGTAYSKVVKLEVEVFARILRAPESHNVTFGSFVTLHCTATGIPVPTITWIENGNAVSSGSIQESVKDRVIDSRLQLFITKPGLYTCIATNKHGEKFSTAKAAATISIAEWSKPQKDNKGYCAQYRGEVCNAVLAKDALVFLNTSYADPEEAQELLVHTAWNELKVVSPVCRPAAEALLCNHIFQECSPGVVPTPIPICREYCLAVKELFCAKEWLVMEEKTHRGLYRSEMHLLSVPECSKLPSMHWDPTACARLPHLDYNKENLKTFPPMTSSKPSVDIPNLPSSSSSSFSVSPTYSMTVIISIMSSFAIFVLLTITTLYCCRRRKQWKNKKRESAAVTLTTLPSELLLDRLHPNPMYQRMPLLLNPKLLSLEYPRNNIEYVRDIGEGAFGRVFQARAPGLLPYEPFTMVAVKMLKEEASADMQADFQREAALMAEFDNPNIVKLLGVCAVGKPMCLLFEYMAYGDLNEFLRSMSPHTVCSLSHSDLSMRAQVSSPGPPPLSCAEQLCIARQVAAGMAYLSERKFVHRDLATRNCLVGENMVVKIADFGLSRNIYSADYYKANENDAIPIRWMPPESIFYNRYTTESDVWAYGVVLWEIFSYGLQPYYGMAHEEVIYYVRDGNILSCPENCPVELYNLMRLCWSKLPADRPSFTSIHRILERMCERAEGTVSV
The settings on record: at 1 µM.

Test [2] concerns the target Platelet-derived growth factor receptor alpha (Homo sapiens) (UniProt P16234). The settings on record: at 0.1 µM.
Test [3] has the same target. The note with it: at 1 µM.
The subject of test [4] is Platelet-derived growth factor receptor alpha (Homo sapiens), P16234 [D842V]. The settings on record: at 0.1 µM.
For test [5] the test system is unchanged. The settings on record: at 1 µM.
In test [6] the test system is Platelet-derived growth factor receptor alpha (Homo sapiens), P16234 [T674I]. The settings on record: at 0.1 µM.
Platelet-derived growth factor receptor alpha (Homo sapiens), P16234 [T674I], sequence (P16234 whole entry T674I): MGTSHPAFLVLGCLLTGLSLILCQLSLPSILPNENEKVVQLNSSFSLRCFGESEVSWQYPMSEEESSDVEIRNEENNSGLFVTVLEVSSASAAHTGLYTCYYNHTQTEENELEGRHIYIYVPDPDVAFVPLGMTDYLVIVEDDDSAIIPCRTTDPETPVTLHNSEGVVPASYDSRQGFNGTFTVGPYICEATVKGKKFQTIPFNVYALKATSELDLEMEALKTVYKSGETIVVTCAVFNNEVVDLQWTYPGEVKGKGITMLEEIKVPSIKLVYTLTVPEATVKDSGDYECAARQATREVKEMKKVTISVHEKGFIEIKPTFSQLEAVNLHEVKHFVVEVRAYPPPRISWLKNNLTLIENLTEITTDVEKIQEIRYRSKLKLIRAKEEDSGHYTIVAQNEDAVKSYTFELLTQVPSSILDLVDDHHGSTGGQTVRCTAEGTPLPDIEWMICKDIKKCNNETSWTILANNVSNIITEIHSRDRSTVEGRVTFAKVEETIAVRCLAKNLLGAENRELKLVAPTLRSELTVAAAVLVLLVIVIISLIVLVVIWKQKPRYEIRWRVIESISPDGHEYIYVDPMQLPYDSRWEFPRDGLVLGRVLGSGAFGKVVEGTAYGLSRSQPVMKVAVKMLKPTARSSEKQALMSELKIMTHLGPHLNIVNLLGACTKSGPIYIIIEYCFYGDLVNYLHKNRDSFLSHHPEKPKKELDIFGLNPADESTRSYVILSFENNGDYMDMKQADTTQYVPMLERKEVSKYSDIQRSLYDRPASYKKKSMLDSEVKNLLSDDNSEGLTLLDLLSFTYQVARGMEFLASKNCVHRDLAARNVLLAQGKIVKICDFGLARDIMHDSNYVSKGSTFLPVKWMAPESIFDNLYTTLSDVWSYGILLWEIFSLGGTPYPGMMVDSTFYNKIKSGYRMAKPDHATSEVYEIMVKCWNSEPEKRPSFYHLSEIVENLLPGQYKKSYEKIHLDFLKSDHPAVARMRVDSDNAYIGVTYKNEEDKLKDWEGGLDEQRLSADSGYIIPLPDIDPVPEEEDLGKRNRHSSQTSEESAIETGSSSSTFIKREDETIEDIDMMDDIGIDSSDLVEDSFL
For test [7] the test system is unchanged. The note with it: at 1 µM.
Test [8] has as its system Platelet-derived growth factor receptor alpha (Homo sapiens), P16234 [V561D]. The note with it: at 0.1 µM.
For test [9] the test system is unchanged. The settings on record: at 1 µM.
The target in test [10] is Platelet-derived growth factor receptor beta (Homo sapiens) (UniProt P09619). The settings on record: at 0.1 µM.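 Note: reported value is the mean percent inhibition of the kinase.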
Platelet-derived growth factor receptor beta (Homo sapiens), sequence (P09619 whole entry): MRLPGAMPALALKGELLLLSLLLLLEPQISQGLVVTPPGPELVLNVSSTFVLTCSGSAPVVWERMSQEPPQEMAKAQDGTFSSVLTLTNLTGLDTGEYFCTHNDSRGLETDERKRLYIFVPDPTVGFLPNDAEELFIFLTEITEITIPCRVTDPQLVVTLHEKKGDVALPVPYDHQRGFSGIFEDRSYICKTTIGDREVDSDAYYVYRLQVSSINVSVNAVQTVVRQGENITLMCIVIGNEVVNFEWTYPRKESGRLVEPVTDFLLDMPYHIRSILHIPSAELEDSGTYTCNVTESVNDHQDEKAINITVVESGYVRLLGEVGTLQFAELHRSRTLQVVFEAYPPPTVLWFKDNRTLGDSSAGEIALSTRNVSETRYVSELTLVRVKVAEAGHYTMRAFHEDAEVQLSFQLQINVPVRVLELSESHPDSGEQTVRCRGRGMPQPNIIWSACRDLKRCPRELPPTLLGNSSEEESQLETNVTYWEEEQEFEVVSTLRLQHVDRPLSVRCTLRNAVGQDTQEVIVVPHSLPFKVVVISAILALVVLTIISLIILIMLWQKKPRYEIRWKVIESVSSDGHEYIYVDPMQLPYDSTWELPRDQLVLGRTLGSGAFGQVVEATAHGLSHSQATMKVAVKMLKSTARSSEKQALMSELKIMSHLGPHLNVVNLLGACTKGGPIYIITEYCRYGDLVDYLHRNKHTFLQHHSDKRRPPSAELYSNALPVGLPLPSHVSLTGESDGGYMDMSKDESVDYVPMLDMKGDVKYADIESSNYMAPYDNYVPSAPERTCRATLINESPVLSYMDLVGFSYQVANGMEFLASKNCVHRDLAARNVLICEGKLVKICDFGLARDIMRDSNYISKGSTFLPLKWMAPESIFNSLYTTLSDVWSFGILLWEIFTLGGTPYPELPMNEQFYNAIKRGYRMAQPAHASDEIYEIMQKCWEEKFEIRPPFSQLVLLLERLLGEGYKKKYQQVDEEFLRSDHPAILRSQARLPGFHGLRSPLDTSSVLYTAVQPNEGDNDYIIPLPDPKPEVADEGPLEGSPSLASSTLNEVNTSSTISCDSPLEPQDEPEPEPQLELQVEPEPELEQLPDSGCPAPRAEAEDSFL

Each structure is given as a SMILES string.

Platelet-derived growth factor receptor alpha (Homo sapiens), P16234 [D842V], sequence (P16234 whole entry D842V): as the sequence (P16234 whole entry T674I) above, with I674T, D842V counted along it
Platelet-derived growth factor receptor alpha (Homo sapiens), P16234 [V561D], sequence (P16234 whole entry V561D): as the sequence (P16234 whole entry T674I) above, with V561D, I674T counted along it
Platelet-derived growth factor receptor alpha (Homo sapiens), sequence (P16234 whole entry): as the sequence (P16234 whole entry T674I) above, with I674T counted along it

A word on the inhibition: it is the change of the read-out against control, counted positive when it falls. Take `NC(=O)c1cccc(Nc2nccc(Nc3cccc4[nH]ncc34)n2)c1`: the inhibition in [1] was 15.3%; in test [2], 23.7%; in [3], 71.3%; in [4], 13.2%; in test [5], 67.7%; in test [6] it was -2.44%. The inhibition worked out at 4.54% in test [7], 20.7% in test [8], 70.4% in [9] and 42.1% in [10].
Regarding `CC(=O)Nc1cccc(C#Cc2cncnc2Nc2ccc(OCc3cccc(F)c3)c(Cl)c2)n1`, the inhibition is 2.93% in test [1]; 2.49% in test [2]; 8.73% in [3]; 1.14% in [4]; 2.21% in test [5]; -0.15% in test [6]. Also, the inhibition in [7] was -0.14%; in [8] it was 3.24%; in test [9] it was 1.4%; in test [10], 6.88%.
Take `CC1=C(C(=O)Nc2ccc3[nH]ncc3c2)C(c2ccc3ccccc3c2)CC(=O)N1` (stereo not given): the inhibition in test [1] came out at 5.45%; in [2], 8.08%; in [3] it was 14.6%; in test [4], 2.86%; in test [5], 5.83%; in test [6], 3.54%. Also, the inhibition in test [7] worked out at 5.01%; in test [8] it was 5.52%; in [9], 7.45%; in [10], 2.15%.
In the case of `CS(=O)(=O)Nc1ccc(N/C=C2\C(=O)Nc3ccccc32)cc1`, the inhibition in [1] came out at 35.9%; in test [2] it was 9.58%; in test [3], 41.9%; in test [4], 2.98%; in test [5] it was 18%; in test [6] it was 11.1%. For the same molecule, the inhibition in [7] came to 62.5%; in [8] it was 15%; in test [9], 51%; in test [10] it was 6.47%.
With `CS(=O)(=O)CCNCc1nc(-c2ccc3ncnc(Nc4ccc(F)c(Cl)c4)c3c2)cs1`, the inhibition in test [1] is 2.48%; in test [2], 11.7%; in test [3] it was 25.9%; in test [4] it was 1.4%; in test [5], 10.4%; in [6] it was 10.8%. For the same molecule, the inhibition is 8.67% in test [7], 2.8% in test [8], 9.09% in [9] and 3.34% in [10].
With `CNC(=O)c1cncc(/C=C/c2c(Cl)cccc2Cl)c1`, the inhibition in [1] was 6.78%; in test [2], 8.07%; in test [3], 21.1%; in test [4], 0.55%; in [5] it was 4.33%; in [6] it was 1.59%. Besides, the inhibition in test [7] came out at 5.24%; in test [8], 14.1%; in test [9], 43%; in test [10], 5.46%.
For the molecule `O=C1NC(=O)C(c2ccccc2Cl)=C1Nc1cccc(O)c1`, the inhibition in [1] was 6.51%; in test [2] it was 5.26%; in test [3], 9.63%; in [4] it was 0.89%; in [5] it was -0.58%; in test [6], 1.6%. Also, the inhibition in test [7] came out at 2.66%; in [8], 1.34%; in [9], 2.14%; in [10] it was 4.9%.
For the molecule `Cc1nnc(-c2ccc(C)c(-c3ccc(C(=O)Nc4cccc(C#N)c4)cc3)c2)o1`, the inhibition in test [1] was 2.91%; in test [2] it was 7.61%; in test [3] it was 15.8%; in test [4], 0.78%; in [5] it was 2.5%; in test [6], 3.31%. For the same molecule, the inhibition was determined as 6.79% in test [7], 3.46% in test [8], 5.28% in test [9] and 6.49% in test [10].
On to `COc1cc2ncn(-c3cc(OCc4ccccc4C(F)(F)F)c(C(N)=O)s3)c2cc1OC`, for which the inhibition was found to be 32.7% in test [1]; 47.1% in test [2]; 83.5% in [3]; 29.5% in [4]; 79.9% in test [5]; 19.1% in test [6]. For the same molecule, the inhibition was 68% in test [7], 36.6% in [8], 84.9% in [9] and 45% in [10].
Turning to `COc1ccc(-c2nn3ncccc3c2-c2ccnc(Nc3ccc(Cl)c(C(F)(F)F)c3)n2)cc1`, the inhibition in test [1] is 1.1%; in test [2], 3.58%; in test [3], 7.86%; in test [4] it was 0.96%; in test [5], 1.8%; in test [6], 3.16%. Besides, the inhibition turned out to be 5.2% in test [7], 3.43% in test [8], 3.24% in test [9] and 2.18% in test [10].
In the case of `COC(=O)Nc1nc2cc(Oc3cccc(NC(=O)Nc4cc(C(F)(F)F)ccc4F)c3)ccc2[nH]1`, the inhibition in test [1] was determined as 32.3%; in test [2], 48.6%; in test [3] it was 80.2%; in test [4] it was 2.6%; in test [5] it was 8.72%; in [6], 4.75%. Besides, the inhibition came out at 37.5% in [7], 40.7% in test [8], 87.4% in test [9] and 11.4% in test [10].
For the molecule `CCn1c(-c2nonc2N)nc2cncc(C(=O)N3CC[C@H](N)C3)c21`, the inhibition in [1] was 3.51%; in [2], 7.67%; in test [3], 6.08%; in test [4], 4.02%; in test [5], 5.6%; in [6] it was 6.8%. For the same molecule, the inhibition was determined as 8.93% in [7], 2.86% in test [8], 1.28% in test [9] and 4.13% in [10].
On to `Nc1nc(-c2ccccn2)c(-c2ccc3ncccc3n2)s1`, for which the inhibition in [1] was 4.69%; in test [2], 5.63%; in test [3], 11.4%; in test [4], 1.02%; in test [5], 1.79%; in [6], 3.45%. The inhibition in test [7] was 7.4%; in test [8], -0.56%; in [9], -1.5%; in test [10] it was 6.46%.
Consider `COc1cc2ncn(-c3cc(OCc4ccccc4Cl)c(C(N)=O)s3)c2cc1OC`, for which the inhibition is 21.2% in test [1]; 46.7% in [2]; 90.5% in test [3]; 30.4% in test [4]; 82.2% in test [5]; 9.35% in [6]. Moreover, the inhibition in test [7] was found to be 69.7%; in test [8], 39.1%; in test [9], 83.3%; in test [10], 41%.
Turning to `COc1cc2ncn(-c3cc(O[C@H](C)c4ccccc4Cl)c(C(N)=O)s3)c2cc1OC`, the inhibition amounted to 78.2% in test [1]; 73.2% in [2]; 100% in test [3]; 42.1% in test [4]; 88.2% in [5]; 56.5% in [6]. Moreover, the inhibition is 97.2% in test [7], 50.5% in [8], 87.3% in test [9] and 59.7% in [10].
As to `Fc1cccc(COc2ccc(Nc3ncnc4cc(-c5ccc[nH]5)sc34)cc2Cl)c1`, the inhibition in test [1] was determined as 6.25%; in test [2], 9.2%; in test [3], 15.6%; in test [4] it was 2.17%; in test [5] it was 4.7%; in test [6] it was 4.02%. The inhibition in test [7] amounted to 4.37%; in test [8], 2.42%; in test [9] it was 5.59%; in test [10], 3.02%.
`CCn1c(-c2nonc2N)nc2c(C#CC(C)(C)O)nc(CN3CCCC3)cc21`: the inhibition in test [1] stood at 4.26%; in test [2] it was 7.83%; in [3], 13.1%; in test [4], 3.09%; in [5], 5.71%; in [6] it was 2.75%. Further, the inhibition amounted to 0.39% in test [7], 2.19% in test [8], 6.46% in [9] and 3.33% in test [10].
